In ChEMBL document CHEMBL1961873, “Compounds: GSK PKIS; Assays: Nanosyn kinase panel” (2012) one finds inhibition data, which are given here for 31 compounds.

As usually defined, the inhibition is the change of the read-out against control, counted positive when it falls.

Where “and” joins values, the source holds several entries; their conditions need not be identical. Equal entries are not always repeated.

In the first assay the target is T1, Tyrosine-protein kinase ZAP-70 (Homo sapiens) (UniProt P43403).
T1 sequence (whole entry): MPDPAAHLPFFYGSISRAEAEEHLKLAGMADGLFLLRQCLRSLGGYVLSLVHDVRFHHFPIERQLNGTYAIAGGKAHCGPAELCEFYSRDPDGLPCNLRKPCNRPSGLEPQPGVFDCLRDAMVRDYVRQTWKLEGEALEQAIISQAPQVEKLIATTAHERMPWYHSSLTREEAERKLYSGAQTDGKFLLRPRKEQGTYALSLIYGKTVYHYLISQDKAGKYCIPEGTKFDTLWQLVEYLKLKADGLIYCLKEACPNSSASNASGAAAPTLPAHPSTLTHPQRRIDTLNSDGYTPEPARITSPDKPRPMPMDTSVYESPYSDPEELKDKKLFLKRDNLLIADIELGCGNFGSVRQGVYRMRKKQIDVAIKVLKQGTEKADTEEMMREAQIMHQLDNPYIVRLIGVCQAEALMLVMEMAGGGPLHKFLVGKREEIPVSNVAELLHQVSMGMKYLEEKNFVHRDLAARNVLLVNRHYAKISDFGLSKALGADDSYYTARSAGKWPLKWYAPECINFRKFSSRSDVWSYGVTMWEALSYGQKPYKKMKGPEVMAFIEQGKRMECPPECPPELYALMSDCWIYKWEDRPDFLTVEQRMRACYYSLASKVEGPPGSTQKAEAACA
Particulars: at 0.1 µM.
Turning to `COc1ccc2ncn(-c3cc(O[C@H](C)c4ccccc4C(F)(F)F)c(C(N)=O)s3)c2c1`, the inhibition was determined as 2.16%.

On to `N#Cc1cccc(Nc2ncc(-c3ccccc3)o2)c1`, for which the inhibition worked out at 0.3%.

For `CCN1CCC(C(=O)Nc2n[nH]c3nnc(-c4cccc(F)c4F)cc23)CC1`, the inhibition was -1.24%.

In the case of `CNC(=O)c1ncccc1Nc1nc(Nc2cc3c(cc2OC)CCCN3C(=O)CN(C)C)nc2[nH]ccc12`, the inhibition was -0.5%.

Take `CNC(=O)c1cncc(/C=C/c2ccccc2C)c1`: the inhibition turned out to be 1.58%.

`CS(=O)(=O)CCNCc1ccc(-c2ccc3ncnc(Nc4ccc(OCc5ccccc5)cc4)c3c2)o1`: the inhibition was 0.98%.

With `CS(=O)(=O)CCNCc1ccoc1-c1ccc2ncnc(Nc3ccc(OCc4ccccc4)cc3)c2c1`, the inhibition is -0.82%.

On to `COc1cc2c(cc1Nc1nc(Nc3cccc(F)c3C(N)=O)c3cc[nH]c3n1)N(C(=O)CN1CCN(C(C)C)CC1)CC2`, for which the inhibition amounted to 2.59%.

On to `CN1CCC(n2cnc(-c3ccc(F)cc3)c2-c2ccnc(NCCO)n2)CC1`, for which the inhibition stood at 2.9%.

As for `CCn1c(-c2nonc2N)nc2cncc(C(=O)NCCNC)c21`, the inhibition came to 0.59%.

For `OCCCNc1nccc(-c2c(-c3ccc(F)cc3)nn3cc(C(F)(F)F)ccc23)n1`, the inhibition turned out to be 2.54%.

`NS(=O)(=O)c1ccc(N/N=C2\C(=O)Nc3ccc(C(=O)NCc4ccncc4)cc32)cc1`: the inhibition was determined as 2.55%.

On to `CC1(C)CC(n2cnc(-c3ccc(F)cc3)c2-c2ccnc(N)n2)CC(C)(C)N1`, for which the inhibition is 0.52%.

For `COC(=O)Nc1nc2ccc(Oc3ccc(NC(=O)Nc4cc(C(F)(F)F)ccc4F)cc3)cc2s1`, the inhibition is 1.19%.

Take `COc1c(C(N)=O)cc(-c2ccc(Cl)cc2)cc1-c1ccc(S(N)(=O)=O)cc1`: the inhibition came to 2.39%.

A further assay deals with T1, Tyrosine-protein kinase ZAP-70 (Homo sapiens). Particulars: at 1 µM.
Take `O=C1Nc2ccccc2/C1=C1\CCc2cc(O)ccc21`: the inhibition worked out at 7.74%.

As to `CCS(=O)(=O)c1ccc(OC)c(Nc2ncc(-c3cccc(C(C)=O)c3)o2)c1`, the inhibition turned out to be 1.3%.

For the compound `Cc1ccc(-c2cc3c(NC(=O)C4CC4)ncnc3o2)cc1`, the inhibition was 3.18%.

Turning to `COc1ccc(-c2nn3ncccc3c2-c2ccnc(Nc3ccc(F)c(F)c3)n2)cc1`, the inhibition worked out at 1.2%.

For the compound `O=C(Nc1n[nH]c2nnc(-c3cccnc3)cc12)C1CC1`, the inhibition is 2.36%.

As for `O=C(O[C@H]1CN[C@H](C#Cc2cc3ncnc(Nc4ccc5c(ccn5Cc5cc(F)ccc5F)c4)c3s2)C1)N1CCOCC1`, the inhibition is 2.72%.

With `COc1cccc(Nc2nccc(-c3cnn4ncccc34)n2)c1`, the inhibition turned out to be 11.7%.

Turning to `Nc1nccc(-c2c(-c3ccc(F)cc3)ncn2C2CCNCC2)n1`, the inhibition was -2.69% and 1.59%.

For `NC(=O)c1ccc2c(-c3ccnc(NCCCO)n3)c(-c3ccc(F)cc3)nn2c1`, the inhibition stood at 1.63%.

In the case of `CS(=O)(=O)Nc1ccc(-c2cc(-c3ccccc3)cc(C(N)=O)c2N)cc1`, the inhibition is -3.4%.

On to `CS(=O)(=O)Nc1ccc(-c2ccc3c(NC(=O)C4CC4)n[nH]c3c2)cc1`, for which the inhibition was 3.42%.

On to `Cn1c(-c2nonc2N)nc2cnccc21`, for which the inhibition was 1.74%.

Take `CC1=C(C(=O)Nc2ccc3[nH]ncc3c2)C(c2ccc(F)cc2)N=C(c2ccc(C(F)(F)F)nc2)N1` (configuration not stated): the inhibition was 1.68%.

With `c1ccc(-c2n[nH]cc2-c2ccnc(-c3ccc(OCCn4ccnc4)cc3)c2)nc1`, the inhibition worked out at 2.34%.

For `CS(=O)(=O)CCNCc1ccc(-c2ccc3ncnc(Nc4ccc(OCc5cccc(C(F)(F)F)c5)cc4)c3c2)o1`, the inhibition amounted to 0.41%.

In the case of `FC(F)(F)CNc1nccc(-c2cnn3ncccc23)n1`, the inhibition turned out to be 1.8%.

Turning to `COc1ccc2ncn(-c3cc(O[C@H](C)c4ccccc4C(F)(F)F)c(C(N)=O)s3)c2c1`, the inhibition came to 2.62%.

Consider `N#Cc1cccc(Nc2ncc(-c3ccccc3)o2)c1`, for which the inhibition worked out at 1.57%.

With `CCN1CCC(C(=O)Nc2n[nH]c3nnc(-c4cccc(F)c4F)cc23)CC1`, the inhibition was 2.19%.

As to `CNC(=O)c1ncccc1Nc1nc(Nc2cc3c(cc2OC)CCCN3C(=O)CN(C)C)nc2[nH]ccc12`, the inhibition came out at 2.99%.

On to `CNC(=O)c1cncc(/C=C/c2ccccc2C)c1`, for which the inhibition stood at 2.36%.

As to `CS(=O)(=O)CCNCc1ccc(-c2ccc3ncnc(Nc4ccc(OCc5ccccc5)cc4)c3c2)o1`, the inhibition turned out to be 2.51%.

As to `CS(=O)(=O)CCNCc1ccoc1-c1ccc2ncnc(Nc3ccc(OCc4ccccc4)cc3)c2c1`, the inhibition was 2.26%.

On to `COc1cc2c(cc1Nc1nc(Nc3cccc(F)c3C(N)=O)c3cc[nH]c3n1)N(C(=O)CN1CCN(C(C)C)CC1)CC2`, for which the inhibition was 3.22%.

With `CN1CCC(n2cnc(-c3ccc(F)cc3)c2-c2ccnc(NCCO)n2)CC1`, the inhibition is -0.3%.

Take `CCn1c(-c2nonc2N)nc2cncc(C(=O)NCCNC)c21`: the inhibition was determined as 1.01%.

Take `OCCCNc1nccc(-c2c(-c3ccc(F)cc3)nn3cc(C(F)(F)F)ccc23)n1`: the inhibition is -1.3%.

Consider `NS(=O)(=O)c1ccc(N/N=C2\C(=O)Nc3ccc(C(=O)NCc4ccncc4)cc32)cc1`, for which the inhibition came out at 3.8%.

Regarding `CC1(C)CC(n2cnc(-c3ccc(F)cc3)c2-c2ccnc(N)n2)CC(C)(C)N1`, the inhibition was 2.37%.

With `COC(=O)Nc1nc2ccc(Oc3ccc(NC(=O)Nc4cc(C(F)(F)F)ccc4F)cc3)cc2s1`, the inhibition is -0.75%.

With `COc1c(C(N)=O)cc(-c2ccc(Cl)cc2)cc1-c1ccc(S(N)(=O)=O)cc1`, the inhibition is 4.12%.

In another assay the target is Serine/threonine-protein kinase B-raf (Homo sapiens) (UniProt P15056). Particulars: at 0.1 µM.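 Also: mean percent inhibition of BRAF kinase activity, from the GSK PKIS kinase inhibitor screening set.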
Sequence of Serine/threonine-protein kinase B-raf (Homo sapiens) (P15056 whole entry): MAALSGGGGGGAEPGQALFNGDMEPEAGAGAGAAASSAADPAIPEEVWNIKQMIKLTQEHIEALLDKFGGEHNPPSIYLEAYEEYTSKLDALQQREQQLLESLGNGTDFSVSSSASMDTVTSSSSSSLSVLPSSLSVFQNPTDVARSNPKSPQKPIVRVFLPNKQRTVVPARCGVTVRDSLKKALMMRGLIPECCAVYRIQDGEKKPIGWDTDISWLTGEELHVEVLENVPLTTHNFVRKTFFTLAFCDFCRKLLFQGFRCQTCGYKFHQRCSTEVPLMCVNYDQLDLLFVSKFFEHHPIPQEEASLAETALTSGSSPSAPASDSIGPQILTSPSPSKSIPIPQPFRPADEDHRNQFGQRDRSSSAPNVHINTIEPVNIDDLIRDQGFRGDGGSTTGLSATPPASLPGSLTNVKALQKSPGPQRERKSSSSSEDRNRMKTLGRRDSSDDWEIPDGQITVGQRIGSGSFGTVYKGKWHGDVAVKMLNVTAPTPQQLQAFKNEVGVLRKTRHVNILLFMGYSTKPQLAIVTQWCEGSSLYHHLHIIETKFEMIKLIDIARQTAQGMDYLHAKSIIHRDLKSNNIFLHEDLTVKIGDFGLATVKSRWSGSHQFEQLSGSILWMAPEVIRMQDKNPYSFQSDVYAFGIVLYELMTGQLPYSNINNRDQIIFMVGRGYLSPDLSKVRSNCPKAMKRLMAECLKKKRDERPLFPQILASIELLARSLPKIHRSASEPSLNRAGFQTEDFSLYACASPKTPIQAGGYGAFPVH
On to `O=C1Nc2ccccc2/C1=C1\CCc2cc(O)ccc21`, for which the inhibition came out at 6.96%.

As to `CCS(=O)(=O)c1ccc(OC)c(Nc2ncc(-c3cccc(C(C)=O)c3)o2)c1`, the inhibition amounted to 3.62%.

Consider `Cc1ccc(-c2cc3c(NC(=O)C4CC4)ncnc3o2)cc1`, for which the inhibition was 4.57%.

Take `COc1ccc(-c2nn3ncccc3c2-c2ccnc(Nc3ccc(F)c(F)c3)n2)cc1`: the inhibition worked out at 5.72%.

Consider `O=C(Nc1n[nH]c2nnc(-c3cccnc3)cc12)C1CC1`, for which the inhibition is 0.25%.

Consider `O=C(O[C@H]1CN[C@H](C#Cc2cc3ncnc(Nc4ccc5c(ccn5Cc5cc(F)ccc5F)c4)c3s2)C1)N1CCOCC1`, for which the inhibition came to 6%.

As to `COc1cccc(Nc2nccc(-c3cnn4ncccc34)n2)c1`, the inhibition is 5.24%.

Turning to `Nc1nccc(-c2c(-c3ccc(F)cc3)ncn2C2CCNCC2)n1`, the inhibition was -2.89% and 1.95%.

Turning to `NC(=O)c1ccc2c(-c3ccnc(NCCCO)n3)c(-c3ccc(F)cc3)nn2c1`, the inhibition was 10.9%.

Consider `CS(=O)(=O)Nc1ccc(-c2cc(-c3ccccc3)cc(C(N)=O)c2N)cc1`, for which the inhibition came out at 2.34%.

`CS(=O)(=O)Nc1ccc(-c2ccc3c(NC(=O)C4CC4)n[nH]c3c2)cc1`: the inhibition came out at 4.42%.

Take `Cn1c(-c2nonc2N)nc2cnccc21`: the inhibition was 4.15%.

For the compound `CC1=C(C(=O)Nc2ccc3[nH]ncc3c2)C(c2ccc(F)cc2)N=C(c2ccc(C(F)(F)F)nc2)N1` (configuration not stated), the inhibition came out at 1.92%.

In the case of `c1ccc(-c2n[nH]cc2-c2ccnc(-c3ccc(OCCn4ccnc4)cc3)c2)nc1`, the inhibition stood at 2.04%.

As to `CS(=O)(=O)CCNCc1ccc(-c2ccc3ncnc(Nc4ccc(OCc5cccc(C(F)(F)F)c5)cc4)c3c2)o1`, the inhibition amounted to 6.08%.

For the compound `FC(F)(F)CNc1nccc(-c2cnn3ncccc23)n1`, the inhibition worked out at 4.03%.

For `COc1ccc2ncn(-c3cc(O[C@H](C)c4ccccc4C(F)(F)F)c(C(N)=O)s3)c2c1`, the inhibition is -0.46%.

As for `N#Cc1cccc(Nc2ncc(-c3ccccc3)o2)c1`, the inhibition was 3.08%.

For `CCN1CCC(C(=O)Nc2n[nH]c3nnc(-c4cccc(F)c4F)cc23)CC1`, the inhibition is -0.36%.

On to `CNC(=O)c1ncccc1Nc1nc(Nc2cc3c(cc2OC)CCCN3C(=O)CN(C)C)nc2[nH]ccc12`, for which the inhibition worked out at 4.31%.

As for `CNC(=O)c1cncc(/C=C/c2ccccc2C)c1`, the inhibition turned out to be 6.43%.

As for `CS(=O)(=O)CCNCc1ccc(-c2ccc3ncnc(Nc4ccc(OCc5ccccc5)cc4)c3c2)o1`, the inhibition was found to be 4.6%.

Consider `CS(=O)(=O)CCNCc1ccoc1-c1ccc2ncnc(Nc3ccc(OCc4ccccc4)cc3)c2c1`, for which the inhibition turned out to be 1.03%.

`COc1cc2c(cc1Nc1nc(Nc3cccc(F)c3C(N)=O)c3cc[nH]c3n1)N(C(=O)CN1CCN(C(C)C)CC1)CC2`: the inhibition turned out to be 2.3%.

Consider `CN1CCC(n2cnc(-c3ccc(F)cc3)c2-c2ccnc(NCCO)n2)CC1`, for which the inhibition is 5.28%.

Turning to `CCn1c(-c2nonc2N)nc2cncc(C(=O)NCCNC)c21`, the inhibition is 7.93%.

As to `OCCCNc1nccc(-c2c(-c3ccc(F)cc3)nn3cc(C(F)(F)F)ccc23)n1`, the inhibition came out at 3.71%.

`NS(=O)(=O)c1ccc(N/N=C2\C(=O)Nc3ccc(C(=O)NCc4ccncc4)cc32)cc1`: the inhibition came to 14.8%.

Take `CC1(C)CC(n2cnc(-c3ccc(F)cc3)c2-c2ccnc(N)n2)CC(C)(C)N1`: the inhibition was 1.97%.

On to `COC(=O)Nc1nc2ccc(Oc3ccc(NC(=O)Nc4cc(C(F)(F)F)ccc4F)cc3)cc2s1`, for which the inhibition was 2.35%.

With `COc1c(C(N)=O)cc(-c2ccc(Cl)cc2)cc1-c1ccc(S(N)(=O)=O)cc1`, the inhibition came out at 6.5%.
